Screens deposited in PubChem by National Center for Advancing Translational Sciences (NCATS).
Sampled rows, rich in hits. Any-hit rate of the full collection: about 4.8%.
ATXN viability: Viability Counterscreen for Primary qHTS for Inhibitors of ATXN expression; Potency, µM (highest dose often 56.7 µM), most hits filed as cytotoxic; actives 0.49% (n = 400,000); AID 651635, 2014; S2 cells (HEK-293 line with an ATXN2-luciferase reporter) viability, CellTiter-Fluor protease fluorescence, 24 h; also: potency is read from the fitted curve at half-maximal effect; nearly all actives have a fitted effect of over 40% in size
TGFb inhibitor: qHTS for Inhibitors of TGF-b; actives 1.2% (n = 410,000); HepG2 CAGA-GFP TGF-b/SMAD3 reporter, GFP fluorescence, 18 h; TGF-beta stimulated, 500 pg/mL final; Potency, µM (highest dose often 46.1 µM), for the others: top-dose activity, negative = inhibition, most hits filed as inhibitors; AID 588855, 2011; also: potency is read from the fitted curve at half-maximal effect; % is scaled to controls: 0 for no effect and ±100 for the full control effect; nearly all actives have a fitted effect of over 65% in size
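TGF-beta reporter screen: HEPG2 CAGA-GFP, 1% FBS, 500 pg/mL TGF-beta final, 18 h; per-cell GFP summed per well; curves fitted and categorized by class.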
HepG2 viability: qHTS for Inhibitors of TGF-b: Cytotox Counterscreen; HepG2 CAGA-GFP viability, ATP luminescence, 18 h; Potency, µM (top dose mostly 46.1 µM), for the others: at the top dose activity change, negative = cytotoxicity, usual class: cytotoxic; actives 0.76% (n = 410,000); also: potency is read from the fitted curve at half-maximal effect
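CellTiter-Glo luminescence gave cytotoxicity after 18 hours at 37 degrees C. The cells were HepG2 CAGA-GFP in 1% FBS DMEM, stimulated with 500 pg/mL TGF-beta after compound addition. %Activity was normalised to no-cell wells (complete cell-killing) and DMSO (no toxicity), and curves were fitted and classified.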
D3 ag: qHTS of D3 Dopamine Receptor Agonist: qHTS; D(3) dopamine receptor (Homo sapiens), P35462; D3R DiscoveRx beta-arrestin cells, luminescence, 90 min; max activation, %; actives 0.58% (n = 410,000); in the data active = max activation above about 30%; also: 0% is about no effect
Target sequence (P35462 whole entry, looked up): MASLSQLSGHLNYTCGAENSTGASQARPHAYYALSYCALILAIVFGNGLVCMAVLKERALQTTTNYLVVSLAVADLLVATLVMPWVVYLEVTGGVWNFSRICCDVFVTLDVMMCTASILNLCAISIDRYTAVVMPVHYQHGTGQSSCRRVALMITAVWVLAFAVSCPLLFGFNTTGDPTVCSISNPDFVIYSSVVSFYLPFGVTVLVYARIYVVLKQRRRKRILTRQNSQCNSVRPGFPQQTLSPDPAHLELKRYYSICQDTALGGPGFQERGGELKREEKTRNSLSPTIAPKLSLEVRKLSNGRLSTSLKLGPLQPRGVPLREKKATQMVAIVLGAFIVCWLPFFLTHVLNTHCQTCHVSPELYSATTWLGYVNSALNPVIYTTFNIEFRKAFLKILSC
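Cells at 1500/well, incubated overnight, then treated with pinned compounds (dopamine as control) for 90 min at 37 degrees C. DiscoveRx reagent added for 30 - 60 minutes at room temperature; luminescence read.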
ATXN2 expr inh: Primary qHTS for Inhibitors of ATXN expression | actives 0.72% (n = 360,000) | HEK-293 ATXN2-luciferase reporter, luminescence, 24 h | Potency, µM (titrated, usually from 57 µM), without a hit: at the top dose activity change, negative = inhibition, hits mostly inhibitors; also: potency is read from the fitted curve at half-maximal effect; % is scaled to controls: 0 for no effect and ±100 for the full control effect; nearly all actives have a fitted effect of over 55% in size
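ATXN2-luciferase reporter cells (luciferase flanked by upstream and downstream ATXN2 gene portions) were treated 24 h at 37 °C with compounds at up to 57 uM. SteadyGlo luminescence gave expression; GF-AFC fluorescence gave viability.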
D3 antag: qHTS of D3 Dopamine Receptor Antagonist: qHTS; D(3) dopamine receptor (Homo sapiens), P35462; D3R cells, DiscoveRx beta-arrestin luminescence, antagonist mode; hits give low values; max response, negative = inhibition, %; actives 2.5% (n = 360,000); AID 652054, 2013; in the data active = max response below about -50%; inconclusive = no clear call, values can overlap the other calls; also: % is scaled to controls: 0 for no effect and ±100 for the full control effect
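Cells expressing the human receptor were seeded at 1500 cells/well, incubated overnight at 37 degrees C in 5% CO2, then exposed to library compounds with dopamine controls for 90 minutes at 37 degrees C before luminescent detection.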
Starred values were filed as active, the others as inactive. Unless noted, calls follow the shape of the dose curve; as a rule, active = well fitted curve in the direction sought with a large enough effect; inconclusive = small, poorly fitted or top-dose-only effect, or another doubt; inactive = no such curve, though single readings can be large; an effect the other way counts as inactive or inconclusive.

Screening COc1ccc(/C=N/NC(=O)c2cccc([N+](=O)[O-])c2)c2ccccc12 returned ATXN viability inconclusive, TGFb inhibitor -6%, HepG2 viability -18%, D3 ag -3, ATXN2 expr inh 18µM* and D3 antag -1.
For COc1ccc(/C=N/Nc2cc(C)nc(-n3nc(C)cc3C)n2)cc1 the results were ATXN viability inconclusive, TGFb inhibitor 0%, HepG2 viability -24%, D3 ag -3, ATXN2 expr inh 20µM* and D3 antag -2.
Screening O=C(Nc1ccc(F)cc1)Nc1nnc(-c2ccncc2)s1 returned ATXN viability inconclusive, TGFb inhibitor inconclusive, HepG2 viability -26%, D3 ag 23, ATXN2 expr inh -9% and D3 antag 20.
COCCNC(=O)/C(C#N)=C/c1cc(C(C)C)c(OC)cc1C was read as ATXN viability inactive, TGFb inhibitor 23%, HepG2 viability -5%, D3 ag -40, ATXN2 expr inh -20% and D3 antag -77*.
For Fc1ccccc1N1CCN(CCCc2ccccc2)CC1 the results were ATXN viability inactive, TGFb inhibitor -8%, HepG2 viability -11%, D3 ag -20, ATXN2 expr inh 5% and D3 antag -92*.
`CCOc1ccccc1CC1C(=O)Nc2ccc(Br)cc21` (stereo not given) gave ATXN viability inactive, TGFb inhibitor inconclusive, HepG2 viability -38%, D3 ag -10 and ATXN2 expr inh inconclusive.
O=C1c2ccc3c4c(ccc(c24)C(=O)N1c1cccc(O)c1)C(=O)N(c1cccc(O)c1)C3=O was read as ATXN viability inconclusive, TGFb inhibitor 4µM*, HepG2 viability 4.5µM*, D3 ag -22 and D3 antag -82*.
Screening CCC(=O)c1cn(CC(=O)Nc2c(C)cccc2C)c2ccccc12 returned ATXN viability inactive, TGFb inhibitor -5%, HepG2 viability 2%, D3 ag -11, ATXN2 expr inh 6% and D3 antag -13.
Screening Cc1cc(Cl)c(OCCCN2CCCCC2)c(Br)c1 returned ATXN viability inconclusive, TGFb inhibitor 2%, HepG2 viability -27%, D3 ag -25, ATXN2 expr inh -17% and D3 antag -2.
For Cc1ccc(C(=O)CC(=O)c2ccc(C(C)(C)C)cc2)cc1 the results were ATXN viability inactive, TGFb inhibitor -3%, HepG2 viability -7%, D3 ag 2, ATXN2 expr inh 10% and D3 antag -11.
`Cc1ccc(C)c(N2CCN(S(=O)(=O)c3ccc4c(c3)CCCN4C(=O)C3CCC3)CC2)c1` gave ATXN viability inactive, TGFb inhibitor -3%, HepG2 viability 1%, D3 ag -6 and ATXN2 expr inh 7%.
Screening O=C(COc1ccc(F)cc1)N1CCC(Cc2ccccc2)CC1 returned ATXN viability inconclusive, TGFb inhibitor -3%, HepG2 viability -11%, D3 ag 2, ATXN2 expr inh 17% and D3 antag -2.
COc1ncnc2c1ncn2CCCN1CCN(c2ncccn2)CC1 was read as ATXN viability inactive, TGFb inhibitor 11%, HepG2 viability 0%, D3 ag 20, ATXN2 expr inh -1% and D3 antag -10.
Screening Cc1ccccc1S(=O)(=O)N1[C@@H](c2ccc(Br)cc2)C(C(=O)O)=CC[C@H]1c1ccc(Cl)cc1 returned ATXN viability inconclusive, TGFb inhibitor 18µM*, HepG2 viability -78%, D3 ag -27, ATXN2 expr inh -9% and D3 antag -11.
For CCN(CC)c1ccc(C(=O)NNC(=O)CCl)cc1 the results were ATXN viability inconclusive, TGFb inhibitor 0%, HepG2 viability -11%, D3 ag -35, ATXN2 expr inh 9% and D3 antag -126*.
For Cc1cc(C)c(C#N)c(Sc2nc(C)c([N+](=O)[O-])c(C)c2C#N)n1 the results were ATXN viability 20µM*, TGFb inhibitor inconclusive, HepG2 viability 13µM*, D3 ag -6, ATXN2 expr inh 22µM* and D3 antag 0.
`COc1ccccc1C(=O)O/N=C(\N)c1ccccn1` gave ATXN viability inactive, TGFb inhibitor inconclusive, HepG2 viability -26%, D3 ag -1, ATXN2 expr inh inconclusive and D3 antag 5.
For COc1ccccc1-c1nnc(C2CCN(C(=O)c3ccc(C)cc3)CC2)o1 the results were ATXN viability inconclusive, TGFb inhibitor inconclusive, HepG2 viability -23%, D3 ag 6 and ATXN2 expr inh 11%.
For COc1cccc(/C=N/NC(=O)C[n+]2ccccc2)c1O the results were ATXN viability inactive, TGFb inhibitor 0%, HepG2 viability -22%, D3 ag 1, ATXN2 expr inh 17% and D3 antag -5.
Screening CCOc1ccc(C(=O)CN2CCN(S(=O)(=O)c3ccc(Cl)cc3)CC2)cc1 returned ATXN viability inactive, TGFb inhibitor -8%, HepG2 viability 2%, D3 ag -8, ATXN2 expr inh -25% and D3 antag -57*.
Cc1ccc(-c2csc3nc4c5ccccc5c(NCCCN(C)C)nn4c(=O)c23)cc1 was read as ATXN viability inactive, TGFb inhibitor inconclusive, HepG2 viability 14µM*, D3 ag 4, ATXN2 expr inh -30% and D3 antag 1.
Screening O=C(COC(=O)c1cccnc1Cl)NC(=O)c1ccc(OC(F)F)cc1 returned ATXN viability inactive, TGFb inhibitor -9%, HepG2 viability -2%, D3 ag -9, ATXN2 expr inh 2% and D3 antag -53*.
`O=C(CN1CCOCC1)N/N=C/c1ccco1` gave ATXN viability inactive, TGFb inhibitor -10%, HepG2 viability 0%, D3 ag 3, ATXN2 expr inh -7% and D3 antag -1.
`COc1cc(SSc2cc(OC)cc([N+](=O)[O-])c2N)c(N)c([N+](=O)[O-])c1` gave ATXN viability 7.9µM*, TGFb inhibitor inconclusive, HepG2 viability -58%, D3 ag -25 and D3 antag -77*.
